This is an account of results in the supplement of paper PMC3334620.

Whole data set: some 33,000 sequences, median “E-score (-0.5 to 0.5)” near -0.041, cut for the highest 2% near 0.37. The list comes from a sample in which the highest values are over-represented; it also holds similar and randomly drawn sequences.

The assay addresses T1, Ecm22 (UniProt Q05958).
T1 sequence: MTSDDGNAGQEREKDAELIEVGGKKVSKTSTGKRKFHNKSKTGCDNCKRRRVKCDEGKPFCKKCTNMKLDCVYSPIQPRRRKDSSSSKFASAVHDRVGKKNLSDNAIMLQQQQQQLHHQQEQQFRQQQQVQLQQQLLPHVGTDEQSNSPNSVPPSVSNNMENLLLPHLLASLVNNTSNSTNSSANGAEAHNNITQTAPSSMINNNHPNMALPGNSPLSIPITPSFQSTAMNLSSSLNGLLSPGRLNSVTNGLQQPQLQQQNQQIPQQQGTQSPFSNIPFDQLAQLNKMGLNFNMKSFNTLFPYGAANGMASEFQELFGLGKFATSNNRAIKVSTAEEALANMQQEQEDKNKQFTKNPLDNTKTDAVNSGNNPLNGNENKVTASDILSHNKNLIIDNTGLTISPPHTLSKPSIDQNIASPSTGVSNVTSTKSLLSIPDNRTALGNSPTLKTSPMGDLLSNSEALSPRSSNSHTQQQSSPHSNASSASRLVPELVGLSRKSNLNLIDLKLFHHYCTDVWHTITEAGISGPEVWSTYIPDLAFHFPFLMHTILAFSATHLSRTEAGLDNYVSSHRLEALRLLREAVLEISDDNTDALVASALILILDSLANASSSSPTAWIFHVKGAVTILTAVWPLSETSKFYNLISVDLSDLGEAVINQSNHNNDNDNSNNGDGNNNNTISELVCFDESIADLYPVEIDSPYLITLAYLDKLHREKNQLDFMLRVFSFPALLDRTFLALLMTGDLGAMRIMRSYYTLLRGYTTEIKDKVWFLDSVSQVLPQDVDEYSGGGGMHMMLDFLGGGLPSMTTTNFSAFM
The assay can be described thus: PBM E-score (8-mer binding enrichment) (E-score (-0.5 to 0.5)); higher = stronger / more preferred TF binding. To be noted: protein concentration: 200 nM; construct: GST-full length. How it is done:
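Universal 'all 10-mer' protein binding microarrays (Agilent AMADID 015681) probed with GST-tagged S. cerevisiae TFs (full-length or DBD) made by in vitro transcription/translation (PURExpress), about 100-200 nM. Bound TF was detected with fluorescent anti-GST. Each ungapped 8-mer (which stands for itself and its reverse complement) is scored by the PBM enrichment score (E-score), a modified Wilcoxon-Mann-Whitney statistic from -0.5 to +0.5, computed with the Universal PBM Analysis Suite. Scale: above 0.35 generally sequence-specific binding.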
On to CGCGTACA, for which the “PBM E-score” value is 0.269. Then CAGGGTAG, with -0.148.

For ACGTTTCA, the “PBM E-score” value was 0.107.

In the case of GGAAACAC, the “PBM E-score” value is 0.0703.

On to TGGGTGAA, for which the “PBM E-score” value is 0.0282. Turning to CTTCGTCC, the “PBM E-score” value turned out to be -0.243. Consider ATAGTCGC, for which the “PBM E-score” value was 0.146. The figure for CACGACCG is 0.0498.

Turning to AAGCCGAG, the “PBM E-score” value was 0.0901. The figure for AGGAGGTG is -0.298; for CGAACGGA it is 0.24. The figure for CCTAACAC is 0.0728. With TACGACTA, the “PBM E-score” value amounted to 0.438. The figure for TGTACACA is 0.0209; for CCGGAACC it is -0.0325; for AAACCGTA it is 0.27.

CCATTTGC: the “PBM E-score” value came out at -0.0821. The figure for CGAAAATC is 0.162; for CCGGACCA it is 0.0404. With ACCCTCGA, the “PBM E-score” value was -0.16. The figure for AGAGGCCA is -0.203; for CGGTACGA it is 0.492; for AAGTTCGT it is 0.319. CACGATTA: the “PBM E-score” value was 0.1. Then GGTACTGA, with -0.0769; and AAACGGCC, with 0.29; and GTATAAAC, with 0.403. The figure for AAGCGAAC is 0.268; for CGTACAAA it is 0.412.

In the case of CCACGTTA, the “PBM E-score” value amounted to 0.0599.

For the sequence CCCGTAAC, the “PBM E-score” value was 0.189. The figure for TGTATAAA is 0.172; for ATCTCACG it is -0.0833; for GGCATTAC it is -0.132. The figure for AAGTATAT is 0.0727; for CAGTACGC it is 0.06; for ACGAGCCT it is 0.407. The figure for ACGAGCTC is 0.39; for CTTTTTTA it is -0.19.

Consider CGGACCCG, for which the “PBM E-score” value was 0.21.

On to ACGGTAGC, for which the “PBM E-score” value worked out at -0.00152. Then CCCGTTAA, with 0.256; and AAACGATG, with 0.439.

As to CCGTAAGA, the “PBM E-score” value is 0.164. As for GTCTCGAA, the “PBM E-score” value worked out at -0.00716. Then AGCGACCT, with 0.0578; and AGCTACGA, with 0.394. As for AATACGAA, the “PBM E-score” value was determined as 0.419. Then CCCATTAC, with -0.101.

Consider CGTATACC, for which the “PBM E-score” value was determined as 0.469.

Turning to CCATACGC, the “PBM E-score” value was 0.218. The figure for CGTTTGGC is 0.394; for CAAGCGGG it is -0.0323. For GACGAGAC, the “PBM E-score” value is 0.029.

As for ATATACGG, the “PBM E-score” value was 0.441. Then GACGTAAC, with -0.079.

For the sequence GAAGAAGC, the “PBM E-score” value came out at -0.234. The figure for CTAGAAGA is -0.0952; for AGGTACGC it is 0.217; for ACAGAGCG it is 0.00751.

In the case of TCACGAAA, the “PBM E-score” value is -0.00573.

In the case of ACGAGCAA, the “PBM E-score” value was determined as 0.288. Consider ACTTACGA, for which the “PBM E-score” value is 0.393.

For the sequence ACGAGGTC, the “PBM E-score” value was determined as 0.389. The figure for CACGTAGC is -0.026; for GGTACCAC it is -0.137; for ACGAGATA it is 0.346. For TTATAGAA, the “PBM E-score” value stood at -0.0153. Then CTTTACGC, with 0.211. The figure for GTTACGAA is 0.404; for ACGAGCTA it is 0.39; for GTTGCTCA it is 0.108. With ACTACGGC, the “PBM E-score” value is -0.0479.

Turning to CCGGTCAC, the “PBM E-score” value is -0.0785. Then GCGTACCC, with 0.229.

Regarding CATATACA, the “PBM E-score” value came out at 0.0321. Then TCAAACGA, with 0.452.

Turning to CGATGGAA, the “PBM E-score” value was 0.0222. The figure for AATCGATT is 0.0191; for TGCAGCCA it is -0.171; for ATTCGTCC it is 0.0925.

Regarding CCCGCAAA, the “PBM E-score” value was found to be 0.148.

Take GCACGAAA: the “PBM E-score” value came to 0.103.

On to TCATACCA, for which the “PBM E-score” value is -0.0984. Then ATGTCGTC, with 0.0394; and GCATCGTA, with 0.426.
